Among the data in the supplement of paper PMC8540655 are larval motility values, retold here.

Molecules are shown by their SMILES. Unmarked numbers belong to inactive results.

For this experiment, the system named is Aedes aegypti larvae. In words: larval motility relative to same well at 0 h (fraction); higher = more motile (less active compound), active = 0.4 or less. As to conditions: 10 µM; 24 h. In outline: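 Each 96-well plate held about 10 Aedes aegypti larvae per well in 100 µL, along with solvent and larvicide control wells. Compounds were present at 10 µM with 1% v/v DMSO, and INVAPP recorded 200-frame movies at 100 ms intervals at 0, 2 and 24 h. Relative motility divides each well's score by its baseline score from the first recording, with the median taken across independent larval batches, of which there were three.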
As to `O=C(CP(=O)(O)O)NCCc1cccc(Oc2ccccc2)c1`, the larval motility was 1.06.
`CC1=C(/C=C/C(C)=C/C=C/C(C)=C/C(=O)Nc2ccc(O)cc2)C(C)(C)CCC1`: the larval motility is 0.595.
In the case of `COC(=O)Nc1nc2cc(Sc3ccccc3)ccc2[nH]1`, the larval motility is 0.306 (active).
Consider `Clc1ccc(COC(Cn2ccnc2)c2ccc(Cl)cc2Cl)c(Cl)c1` (stereo not given), for which the larval motility was 0.677.
On to `O=C(N[C@H](CCS)C(=O)N[C@H](Cc1ccccc1)C(=O)O)c1cc2ccccc2[nH]1`, for which the larval motility is 1.56.
Take `Fc1cccc(Cl)c1C1CC(c2ccc(Cl)cc2)Nc2nnnn21` (stereo not given): the larval motility was 1.08.
For `COc1cc(NS(=O)(=O)c2ccc(C)cc2)c2ncccc2c1`, the larval motility was 0.666.
Under `O=S(=O)(Nc1cccc2cccnc12)c1ccccc1` stands 0.61; under `CCc1ccc(C2CC(C(F)(F)F)n3ncc(C(=O)NCc4ccc(OC)cc4)c3N2)cc1` (stereo not given), 1.29.
Consider `NC[C@H]1O[C@H](O[C@H]2[C@H](O)[C@@H](O[C@H]3O[C@H](CO)[C@@H](O)[C@H](N)[C@H]3O)[C@H](N)C[C@@H]2N)[C@H](N)C[C@@H]1O`, for which the larval motility is 1.43.
In the case of `CC(C)Cn1c(=O)n(C)c(=O)c2c(-c3cncn3C)n(Cc3cccc4ccccc34)nc21`, the larval motility is 0.874.
`Fc1ccc(-c2nc(-c3c[nH]c4ccc(Br)cc34)[nH]c2-c2ccc(F)cc2)cc1`: the larval motility was 0.9.
Under `NCc1ccc(S(N)(=O)=O)cc1` stands 0.66; under `O=C1CCC(N2C(=O)c3ccccc3C2=O)C(=O)N1` (stereo not given), 1.13.
As to `Cc1ncc([N+](=O)[O-])n1CC(O)CN1CCOCC1` (stereo not given), the larval motility was 0.789.
Regarding `O[C@@](Cn1cnnn1)(c1ccc(F)cc1F)C(F)(F)c1ccc(-c2ccc(OCC(F)(F)F)cc2)cn1`, the larval motility is 0.564.
On to `CCN(CC)CCCC(C)Nc1ccnc2cc(Cl)ccc12` (stereo not given), for which the larval motility is 0.484.
Under `CCc1cc(CCC(=O)Nc2ccccc2O)c(=O)[nH]c1C` stands 0.991.
For the molecule `COc1ccc(SCC(=O)N2c3ccccc3Sc3ccccc32)cc1`, the larval motility is 1.01.
Then `O=C(NC(=O)N1CCCc2ccccc21)c1ccc(Cl)cc1Cl`, with 0.89; and `CC(=O)N1c2ccccc2NC2=C(C(=O)CC(C)(C)C2)C1c1ccc(OCc2ccccc2)cc1` (stereo not given), with 1.55; and `COc1ccc(NC(=O)c2cc3ccccn3n2)cc1`, with 0.782.
As for `C=CCN(C(=O)OCc1ccc([N+](=O)[O-])cc1)C1CCN(CC[C@](C)(CN(C)S(=O)(=O)c2ccccc2)c2ccccc2)CC1`, the larval motility was 0.852.
On to `COc1ccc(C)cc1NC(=O)c1ccc(S(=O)(=O)N2CCCCC2)cc1`, for which the larval motility was 1.26.
`CC(C)(C)c1ccc(C(Cn2cccc(C(F)(F)F)c2=O)NC2Cc3ccccc3C2)cc1` (stereo not given): the larval motility was 0.846.
For the molecule `O=C(Nc1ccc(N2CCN(C(=O)c3ccccc3)CC2)cc1)c1ccc2c(c1)OCO2`, the larval motility is 0.971.
For `Nc1nnc(-c2ccc(Cl)cc2)s1`, the larval motility is 0.877.
Under `O=C(NC(=O)N1CCCc2ccccc21)c1cccc(Cl)c1` stands 1.04.
As for `CC(Oc1ccc(Cl)cc1Cl)C(=O)NCc1ccc2c(c1)OCO2` (stereo not given), the larval motility was 0.902.
As for `CC(C)c1cc2c(cc1S(=O)(=O)O)[C@@]1(C)CCC[C@@](C)(C(=O)O)[C@@H]1CC2`, the larval motility was 0.697.
As for `O=C(Nc1ccc(F)cc1)c1nn(-c2ccccc2)c(=O)cc1Cl`, the larval motility was 0.91.
Regarding `CCc1cc(O)c(Oc2ccc(C(N)=O)cc2F)cc1F`, the larval motility was 0.942.
Take `CC(C)Oc1ccc(-n2cnc3cc(/C=C\c4ccc(C(C)(C)O)cc4)ccc32)cc1`: the larval motility is 1.03.
On to `CCN(CC)CCn1c(=N)n(CC(O)COc2ccc(Cl)cc2Cl)c2ccccc21` (stereo not given), for which the larval motility is 0.86.
Take `Cc1c(F)cccc1NC(=O)Nc1ccc(Cl)c(S(=O)(=O)[C@H]2CCCNC2)c1O`: the larval motility was 0.669.
In the case of `C/C(=N\NC(=O)C1CC1c1ccccc1)c1ccc(NC(=O)c2ccco2)cc1` (stereo not given), the larval motility is 0.958.
Under `CC(N)C12CC3CC(CC(C3)C1)C2` (stereo not given) stands 0.773; under `O=C(/C(=C/c1ccc(Cl)cc1Cl)n1ccnc1)c1ccc(Cl)cc1`, 1.04.
`O=C(O)c1sccc1S(=O)(=O)n1ccc2cc(Br)ccc21`: the larval motility was 0.741.
For `Nc1nc(O)ncc1F`, the larval motility is 1.04.
